Experimental data: PubChem BioAssay (NCATS)
Inconclusive results are not listed. Calls of active or inactive are those of the source. Unless noted, calls follow the shape of the dose curve; as a rule, active = well fitted curve in the direction sought with a large enough effect; inconclusive = small, poorly fitted or top-dose-only effect, or another doubt; inactive = no such curve, though single readings can be large; an effect the other way counts as inactive or inconclusive.

Tests used:
[1] = molecular target: Cytochrome P450 1A2 (Homo sapiens) (UniProt P05177); experiment: p450-cyp1a2 (AID 410; calls by dose curve; also: potency is read from the fitted curve at half-maximal effect)
Chain of Cytochrome P450 1A2 (Homo sapiens) (P05177 whole entry, looked up): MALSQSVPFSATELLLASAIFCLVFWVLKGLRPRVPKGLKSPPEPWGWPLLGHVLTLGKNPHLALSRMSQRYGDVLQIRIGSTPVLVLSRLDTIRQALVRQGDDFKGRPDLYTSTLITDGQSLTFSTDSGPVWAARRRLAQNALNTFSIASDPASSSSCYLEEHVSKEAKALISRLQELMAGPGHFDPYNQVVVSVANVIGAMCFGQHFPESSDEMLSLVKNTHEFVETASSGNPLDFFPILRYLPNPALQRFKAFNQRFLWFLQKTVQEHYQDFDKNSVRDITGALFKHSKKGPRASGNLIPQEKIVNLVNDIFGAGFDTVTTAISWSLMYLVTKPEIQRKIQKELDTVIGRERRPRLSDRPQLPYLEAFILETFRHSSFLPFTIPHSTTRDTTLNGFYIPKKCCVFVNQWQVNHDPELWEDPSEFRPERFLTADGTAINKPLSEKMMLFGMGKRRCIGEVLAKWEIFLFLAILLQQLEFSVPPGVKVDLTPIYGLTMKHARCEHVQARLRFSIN
Outline: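 Inhibition was calculated relative to 57 uM furafylline (full inhibition). The reaction used human CYP1A2 at 20nM with Luciferin-ME at its Km, 100uM, driven by an NADPH-regenerating system for 60 min at room temperature.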

[2] = molecular target: Glucocorticoid receptor (Homo sapiens) (UniProt P04150); experiment: GR-GFP Redistribution (AID 450;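 active = compounds whose dose series gives a full or clear partial fitted curve of increased nuclear translocation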; also: potency is read from the fitted curve at half-maximal effect); conditions: U2OS GR-GFP nuclear translocation, laser cytometry, 2 h
Chain of Glucocorticoid receptor (Homo sapiens) (P04150 whole entry, looked up, the tested form may be a part): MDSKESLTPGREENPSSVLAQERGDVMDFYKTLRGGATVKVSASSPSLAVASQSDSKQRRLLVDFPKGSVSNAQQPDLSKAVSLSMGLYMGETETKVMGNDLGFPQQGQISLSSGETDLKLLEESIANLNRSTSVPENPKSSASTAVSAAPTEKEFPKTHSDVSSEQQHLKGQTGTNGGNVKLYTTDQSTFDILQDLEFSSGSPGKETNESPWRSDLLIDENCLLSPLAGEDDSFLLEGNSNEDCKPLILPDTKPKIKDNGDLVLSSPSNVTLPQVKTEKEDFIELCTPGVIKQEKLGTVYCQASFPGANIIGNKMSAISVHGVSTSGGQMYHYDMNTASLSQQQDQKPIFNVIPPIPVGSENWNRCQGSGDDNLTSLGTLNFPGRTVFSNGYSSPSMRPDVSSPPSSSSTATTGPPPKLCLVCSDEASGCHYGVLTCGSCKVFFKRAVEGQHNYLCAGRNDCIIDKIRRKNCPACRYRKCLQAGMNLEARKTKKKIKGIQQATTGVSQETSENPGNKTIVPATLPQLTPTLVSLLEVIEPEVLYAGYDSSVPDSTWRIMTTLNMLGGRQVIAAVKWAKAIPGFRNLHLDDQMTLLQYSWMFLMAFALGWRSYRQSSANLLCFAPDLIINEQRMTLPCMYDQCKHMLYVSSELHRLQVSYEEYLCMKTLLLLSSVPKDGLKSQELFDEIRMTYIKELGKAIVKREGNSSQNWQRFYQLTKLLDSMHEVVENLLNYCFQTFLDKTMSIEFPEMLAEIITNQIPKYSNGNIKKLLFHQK

[3] = molecular target: Glucocorticoid receptor (Homo sapiens) (UniProt P04150); experiment: GR-EFC Redistribution (AID 451; calls by dose curve; also: potency is read from the fitted curve at half-maximal effect); conditions: CHO-K1 GR-EFC translocation, beta-gal luminescence, 2 h
Outline: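 Translocation of GR-ED fusion to nuclear EA restores b-gal, read by luminescence after 1 h room-temperature detection. Engineered CHO-K1 biosensor cells, 1,000/well, exposed 2 h at 37 C to titrations up to 46 uM final.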

[4] = molecular target: Mitogen-activated protein kinase 10 (Mus musculus) (UniProt Q61831); experiment: JNK3 AlphaScreen Assay (AID 530; active = well fitted curve in either direction with a large enough effect, not every such curve was filed as active;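 also: kinase came from lysate of stimulated human HepG2 cells; signal reports phosphorylation of biotinylated GST-cJun 1-79 at Ser73 with 10 µM ATP; series mostly up to about 57 µM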)
Outline: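 Room-temperature AlphaScreen kinase assay; pre-activated HepG2 lysate as JNK3 source, biotin-GST-cJun(1-79) substrate, 10 uM ATP, compound 15 min preincubation.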

[5] = molecular target: 3',5'-cyclic-AMP phosphodiesterase 4B (Homo sapiens) (UniProt Q07343); experiment: qHTS Assay for Inhibitors of PDE-IV (AID 607; active = well fitted activation curve with a large enough effect in the main read-out, with a control signal flat, not every such curve was filed as active)
Chain of 3',5'-cyclic-AMP phosphodiesterase 4B (Homo sapiens) (Q07343 whole entry, looked up): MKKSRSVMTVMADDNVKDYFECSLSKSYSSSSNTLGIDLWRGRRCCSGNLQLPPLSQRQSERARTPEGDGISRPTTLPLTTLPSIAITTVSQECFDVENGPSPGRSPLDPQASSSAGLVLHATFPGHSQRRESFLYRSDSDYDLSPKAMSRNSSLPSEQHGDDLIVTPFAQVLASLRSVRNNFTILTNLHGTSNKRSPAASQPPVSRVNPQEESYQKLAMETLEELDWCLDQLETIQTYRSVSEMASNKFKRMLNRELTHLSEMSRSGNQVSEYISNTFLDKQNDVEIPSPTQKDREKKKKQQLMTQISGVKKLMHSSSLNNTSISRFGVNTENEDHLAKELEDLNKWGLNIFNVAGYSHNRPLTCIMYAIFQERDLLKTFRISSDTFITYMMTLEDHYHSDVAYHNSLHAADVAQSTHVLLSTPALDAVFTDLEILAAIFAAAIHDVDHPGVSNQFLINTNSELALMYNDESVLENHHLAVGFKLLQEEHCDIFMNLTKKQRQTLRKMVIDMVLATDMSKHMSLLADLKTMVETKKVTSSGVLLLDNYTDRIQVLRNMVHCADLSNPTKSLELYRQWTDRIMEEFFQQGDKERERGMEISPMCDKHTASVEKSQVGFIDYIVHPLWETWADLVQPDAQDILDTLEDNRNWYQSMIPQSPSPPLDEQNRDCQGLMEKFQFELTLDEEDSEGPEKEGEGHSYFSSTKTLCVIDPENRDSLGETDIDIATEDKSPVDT
Outline: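 The readout is membrane depolarisation from a cAMP-sensing CNG channel, detected with a potential dye at ex 535/em 590. Cells were HEK293-derived (endogenous PDE-IV) at 1000 cells/well, titrated up to 22.9 uM final.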

[6] = molecular target: Guanine nucleotide-binding protein G(i) subunit alpha-1 (Homo sapiens) (UniProt P63096); experiment: qHTS Assay for Inhibitors of RGS12 GoLoco Motif Activity (Green Fluorophore) (AID 879);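 also: negative values mean loss of peptide binding seen as reduced polarization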
Chain of Guanine nucleotide-binding protein G(i) subunit alpha-1 (Homo sapiens) (P63096 whole entry, looked up): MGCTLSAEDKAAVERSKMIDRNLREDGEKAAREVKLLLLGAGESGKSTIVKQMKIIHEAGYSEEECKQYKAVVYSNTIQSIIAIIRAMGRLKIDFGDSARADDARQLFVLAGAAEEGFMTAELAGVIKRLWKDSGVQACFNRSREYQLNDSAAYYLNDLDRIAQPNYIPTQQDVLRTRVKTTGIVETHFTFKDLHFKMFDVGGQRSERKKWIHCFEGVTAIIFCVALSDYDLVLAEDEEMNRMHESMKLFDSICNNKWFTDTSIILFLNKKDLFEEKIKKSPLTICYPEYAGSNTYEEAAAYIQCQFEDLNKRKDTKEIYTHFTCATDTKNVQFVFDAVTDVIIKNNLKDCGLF
Outline: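 Fluorescence polarization assay: 50 nM Gαi1 with 10 nM FITC-labeled RGS12 GoLoco peptide in 10 mM Tris pH 7.5, 150 mM NaCl, 0.1 mM GDP, 0.05% NP40, 10 min at room temperature with compound.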

[7] = molecular target: Cytochrome P450 3A4 (Homo sapiens) (UniProt P08684); experiment: qHTS Assay for Activators of Cytochrome P450 3A4 (AID 885); also: nearly all actives have a fitted effect of over 65% in size
Chain of Cytochrome P450 3A4 (Homo sapiens) (P08684 whole entry, looked up): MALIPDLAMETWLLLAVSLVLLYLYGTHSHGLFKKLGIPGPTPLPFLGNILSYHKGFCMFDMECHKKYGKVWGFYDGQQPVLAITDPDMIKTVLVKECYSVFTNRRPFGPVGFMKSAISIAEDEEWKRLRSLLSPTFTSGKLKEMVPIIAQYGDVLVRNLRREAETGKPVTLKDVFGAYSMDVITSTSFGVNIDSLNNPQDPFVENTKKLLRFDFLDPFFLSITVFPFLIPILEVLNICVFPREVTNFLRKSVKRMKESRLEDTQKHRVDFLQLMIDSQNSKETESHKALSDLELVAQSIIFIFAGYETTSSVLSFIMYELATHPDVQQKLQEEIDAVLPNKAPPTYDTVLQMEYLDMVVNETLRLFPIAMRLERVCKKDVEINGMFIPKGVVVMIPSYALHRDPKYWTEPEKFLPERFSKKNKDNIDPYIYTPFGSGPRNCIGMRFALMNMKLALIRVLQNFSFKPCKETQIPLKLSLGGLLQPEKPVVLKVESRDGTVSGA
Outline: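 Steps: enzyme/substrate mix dispensed; compound added, 10 min RT; NADPH regeneration solution added, 60 min RT; luciferin detection buffer stops reaction; 20 min later luminescence measured.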

[8] = qHTS Assay for Identification of Small Molecule Antagonists for NFkB Signaling Pathway (AID 895; active = well fitted inhibition curve with a large enough effect in the signal ratio, with a control signal flat, not every such curve was filed as active; the % refers to the signal ratio)
Outline: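 Beta-lactamase reporter read-out (460 and 530 nm emission ratio, 405 nm excitation, 2 hrs substrate loading RT) after 5 hr stimulation with 10 pM TNF alpha in compound-treated NFkB-bla ME-180 cells in low-serum medium.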

[9] = qHTS Assay for Identification of Small Molecule Agonists for Thrombopoietin (TPO) Signaling Pathway (AID 917)
Outline: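 We measured Glycoprotein IIb promoter–luciferase output in IL-3-starved Ba/F3 murine cells expressing the human TPO receptor after 24 hrs at 37 C with compounds and 26 pM TPO.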

[10] = molecular target: Muscarinic acetylcholine receptor M1 (Rattus norvegicus) (UniProt P08482); experiment: qHTS Assay for Antagonists of Acetylcholine Muscarinic M1 Receptor: Kinetic Measurement of Intracellular Calcium Response (AID 943);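 also: Fluo-4 calcium signal as peak divided by basal fluorescence over 4 min; series mostly up to about 35 µM; nearly all actives have a fitted effect of over 75% in size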
Chain of Muscarinic acetylcholine receptor M1 (Rattus norvegicus) (P08482 whole entry, looked up): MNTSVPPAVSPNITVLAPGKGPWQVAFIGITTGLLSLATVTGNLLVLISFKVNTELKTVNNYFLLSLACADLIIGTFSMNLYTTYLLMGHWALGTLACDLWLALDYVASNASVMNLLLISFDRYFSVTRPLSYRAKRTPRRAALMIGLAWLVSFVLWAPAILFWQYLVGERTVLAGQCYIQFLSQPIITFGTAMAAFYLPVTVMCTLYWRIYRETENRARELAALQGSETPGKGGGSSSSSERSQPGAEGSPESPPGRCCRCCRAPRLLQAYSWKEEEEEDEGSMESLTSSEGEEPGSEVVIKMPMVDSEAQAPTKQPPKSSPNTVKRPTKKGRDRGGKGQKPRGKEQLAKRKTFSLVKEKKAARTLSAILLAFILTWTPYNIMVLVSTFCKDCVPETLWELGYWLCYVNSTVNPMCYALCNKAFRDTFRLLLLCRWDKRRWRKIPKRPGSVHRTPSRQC
Outline: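 Intracellular calcium flux, recorded with Fluo-4 in a kinetic plate reader, served as signal; the response to carbachol at EC80 (100 nM final) was taken as maximal over minimal fluorescence after a 10 min compound pre-incubation in rat M1-CHO cells.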

[11] = molecular target: Muscarinic acetylcholine receptor M1 (Rattus norvegicus) (UniProt P08482); experiment: qHTS Assay for Antagonists of Acetylcholine Muscarinic M1 Receptor: Measurement of IP-One Response (AID 944); also: nearly all actives have a fitted effect of over 75% in size
Outline: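 Steps: plate transfected CHO-M1 cells overnight; add test compound, 10 min; add carbachol (200 nM, EC80) in stimulation buffer with LiCl; incubate 30 min; add labelled IP1 tracer and anti-IP1 antibody in lysis buffer; read HTRF after 10 min.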

[12] = molecular target: Pyruvate kinase (Leishmania mexicana) (UniProt Q27686); experiment: qHTS Validation Assay for Inhibitors of Leishmania Mexicana Pyruvate Kinase (AID 945)
Chain of Pyruvate kinase (Leishmania mexicana) (Q27686 2-499 E452W): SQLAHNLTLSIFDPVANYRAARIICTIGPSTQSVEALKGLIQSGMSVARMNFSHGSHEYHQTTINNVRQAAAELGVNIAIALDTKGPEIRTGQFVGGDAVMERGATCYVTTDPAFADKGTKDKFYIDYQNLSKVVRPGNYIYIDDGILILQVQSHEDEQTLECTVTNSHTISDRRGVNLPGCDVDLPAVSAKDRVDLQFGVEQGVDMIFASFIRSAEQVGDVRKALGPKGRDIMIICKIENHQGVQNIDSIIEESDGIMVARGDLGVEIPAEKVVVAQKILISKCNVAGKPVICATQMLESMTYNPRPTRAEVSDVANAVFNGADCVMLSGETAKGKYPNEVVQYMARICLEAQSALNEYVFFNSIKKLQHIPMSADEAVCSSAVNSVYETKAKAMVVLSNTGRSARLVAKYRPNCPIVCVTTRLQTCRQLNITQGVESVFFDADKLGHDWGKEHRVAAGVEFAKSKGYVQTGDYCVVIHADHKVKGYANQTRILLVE
Outline: (§1)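 LmPYK E451W 0.2 nM; 0.5 mM PEP, 0.1 mM ADP, 7 mM MgCl2, 50 mM KCl, imidazole pH 7.2, 0.01% Tween 20, 0.05% BSA; 1 h RT; PKLight luminescence; DMSO-normalized.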

[13] = molecular target: Alpha-galactosidase (Coffea arabica) (UniProt Q42656); experiment: Counterscreen for Glucocerebrosidase Inhibitors: qHTS Assay for Coffee Bean alpha-Galactosidase at pH 4.5 (AID 957); also: series mostly up to about 77 µM
Chain of Alpha-galactosidase (Coffea arabica) (Q42656 whole entry, looked up): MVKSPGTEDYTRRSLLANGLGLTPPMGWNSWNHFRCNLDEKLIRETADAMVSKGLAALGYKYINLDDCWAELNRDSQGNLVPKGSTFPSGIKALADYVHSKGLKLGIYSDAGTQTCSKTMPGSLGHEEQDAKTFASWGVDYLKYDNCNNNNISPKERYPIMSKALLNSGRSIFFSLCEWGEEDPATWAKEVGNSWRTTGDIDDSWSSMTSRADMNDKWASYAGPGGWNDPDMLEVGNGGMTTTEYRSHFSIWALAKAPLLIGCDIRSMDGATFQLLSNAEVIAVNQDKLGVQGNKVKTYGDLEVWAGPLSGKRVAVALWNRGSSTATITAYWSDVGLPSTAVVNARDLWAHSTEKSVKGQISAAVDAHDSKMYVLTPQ
Outline: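 AC50 values derive from Hill-equation modeling of concentration-response data, normalized to no-enzyme and full-activity controls. The pH 4.5 citrate assay used 2 nM coffee bean enzyme and 80 uM fluorogenic substrate for 20 min.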

[14] = molecular target: Pyruvate kinase (Leishmania mexicana) (UniProt Q27686); experiment: qHTS Validation Assay for Activators of Leishmania Mexicana Pyruvate Kinase (AID 959)
Outline: as §1

[15] = molecular target: Alpha-galactosidase A (Homo sapiens) (UniProt P06280); experiment: Counterscreen for Glucocerebrosidase Inhibitors: qHTS Assay for Human alpha-Galactosidase at pH 4.5 (AID 992)
Chain of Alpha-galactosidase A (Homo sapiens) (P06280 whole entry, looked up): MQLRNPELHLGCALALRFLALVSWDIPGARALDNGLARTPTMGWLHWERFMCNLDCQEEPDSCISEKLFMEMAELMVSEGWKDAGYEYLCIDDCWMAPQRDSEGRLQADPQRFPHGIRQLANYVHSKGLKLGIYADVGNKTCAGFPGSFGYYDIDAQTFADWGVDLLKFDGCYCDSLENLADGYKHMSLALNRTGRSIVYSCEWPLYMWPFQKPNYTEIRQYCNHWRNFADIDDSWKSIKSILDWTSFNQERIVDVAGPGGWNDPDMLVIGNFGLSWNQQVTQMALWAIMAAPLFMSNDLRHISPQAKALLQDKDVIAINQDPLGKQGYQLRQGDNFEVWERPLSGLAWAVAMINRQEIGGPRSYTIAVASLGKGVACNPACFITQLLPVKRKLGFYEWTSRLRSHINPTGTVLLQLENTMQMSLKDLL
Outline: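 Concentration-response curves (0.7 nM to 77 uM final) were modeled with the Hill equation to give AC50. Reactions: 2 nM enzyme, 80 uM fluorogenic alpha-galactoside, pH 4.5 citric acid buffer, 20 min, room temperature.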

[16] = molecular target: Alpha-galactosidase (Coffea arabica) (UniProt Q42656); experiment: Counterscreen for Glucocerebrosidase Inhibitors: qHTS Assay for Coffee Bean alpha-Galactosidase at pH 5.9 (AID 998)
Outline: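 Compounds were titrated from 0.7 nM to 77 uM against green coffee bean alpha-galactosidase (2 nM) using 80 uM fluorogenic 4-methylumbelliferyl substrate. After 20 min at room temperature, reactions were stopped at pH 10 and read by fluorescence.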

[17] = molecular target: DNA repair nuclease/redox regulator APEX1 (Homo sapiens) (UniProt P27695); experiment: qHTS Validation Assay for Inhibitors of the Human Apurinic/apyrimidinic Endonuclease 1 (APE1) (AID 1705;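 also: TAMRA fluorescence gain over two minutes as APE1 cuts a quenched THF abasic duplex; series mostly up to about 57 µM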)
Chain of DNA repair nuclease/redox regulator APEX1 (Homo sapiens) (P27695 whole entry, looked up): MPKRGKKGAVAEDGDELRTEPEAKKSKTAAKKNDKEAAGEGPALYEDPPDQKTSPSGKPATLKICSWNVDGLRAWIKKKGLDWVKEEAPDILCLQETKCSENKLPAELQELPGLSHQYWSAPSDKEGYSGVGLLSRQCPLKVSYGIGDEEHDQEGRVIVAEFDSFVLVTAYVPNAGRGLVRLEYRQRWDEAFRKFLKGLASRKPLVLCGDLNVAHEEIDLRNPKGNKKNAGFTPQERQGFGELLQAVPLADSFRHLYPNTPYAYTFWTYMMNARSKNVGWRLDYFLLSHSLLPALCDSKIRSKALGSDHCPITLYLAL
Outline: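 Endonuclease activity of human APE1 is followed as dequenching when the enzyme incises a tetrahydrofuran abasic site in a short duplex labelled 5'-TAMRA/3'-BHQ-2 (50 nM final), after 15 min enzyme–compound preincubation at room temperature.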

[18] = Counterscreen for APE1 Inhibitors: Fluorescent Dye Displacement Validation Assay (AID 1707)
Outline: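 Assay buffer: Tris-HCl pH7.5 with 50mM NaCl, 2 mM MgCl2, 0.01% Tween-20. Dye 250 nM, duplex 50 nM final. Readout: decrease in ThO endpoint fluorescence, 480 nm excitation, 540 nm emission.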

[19] = molecular target: Endonuclease 4 (Escherichia coli (strain K12)) (UniProt P0A6C1); experiment: Counterscreen for APE1 Inhibitors: qHTS Validation Assay for Inhibitors of Endonuclease IV (AID 1708)
Outline: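 Enzymatic AP-site incision assay using a double-stranded THF substrate labelled with TAMRA and BHQ-2; released fluorescence signals activity. Enzyme 2 nM, substrate 50 nM, 15 min compound preincubation.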

[20] = qHTS for differential inhibitors of proliferation of Plasmodium falciparum line 7G8 (AID 1815);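 also: parasite growth measured after three days of incubation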

Measured: Potency

N#CC(C#N)=Cc1ccc([N+](=O)[O-])c(O)c1
active: [1] 31.6 µM | [14] 20 µM
inactive: [2] > 46 µM | [3] > 46 µM | [4] | [5] | [6] | [7] | [8] | [9] | [10] | [11] | [12] | [13] | [15] | [16] | [17] | [18] | [19] | [20]
